Data on 29 compounds can be found in ChEMBL document CHEMBL4513146, “CO-ADD screening of Karazin Kharkiv National University (Ukraine) compounds”.

The test system of one test is Klebsiella pneumoniae. The settings on record: Concentration 32 ug.mL-1;; ASSAY_TEST Inhibition of Bacterial Growth; detection method Absorption (OD600); MEDIA CAMHB; plate type 384well; NBS; CORNING #3640; time 18 hr.
For a further test, the system named is Candida albicans. The following applies: Concentration 32 ug.mL-1; ASSAY_TEST Inhibition of Fungal Growth; detection method Absorption (OD530).
In another test the test system is Cryptococcus neoformans. The following applies: Concentration 32 ug.mL-1; ASSAY_TEST Inhibition of Fungal Growth; detection method Resazurin; Absorption (OD600-OD570); plate type 384well; NBS; CORNING #3640. In general terms: The colour change of resazurin is a common sign of viable cells or microbes.

Entries with a potency or affinity are not part of this list.

Regarding `Cc1ccc(NC(=O)Cn2nc3cc(C)nc(Nc4ccc(F)c(C)c4)n3c2=O)cc1`, the values for the Inhibition in the test with Klebsiella pneumoniae, in the test with Candida albicans and in the test on Cryptococcus neoformans were 11.85%, 7.21% and -5.79%, respectively.
`COc1cc(OC)c(NC(=O)Cn2nc3c4c5c(sc4ncn3c2=O)CC(C)CC5)cc1Cl` (configuration not stated): the figures for the Inhibition in the test on Klebsiella pneumoniae, in the test with Candida albicans and in the test on Cryptococcus neoformans were 11.66%, 3.55% and -23.25%, respectively.
For `CCc1ccc(NC(=O)Cn2c(=O)c3nnc(C(C)C)n3c3ccccc32)cc1` the same measures were 8.25%, 26.99% and -22.84%.
For `CCCCn1c(=O)c2sccc2n2c(=O)n(CC(=O)N3CCCC(C(=O)OCC)C3)nc12` (configuration not stated) the same measures were -2.03%, -3.31% and -9.46%.
For `COc1ccccc1NC(=O)CSc1nnc2c(=O)n(-c3ccc(C)c(C)c3)ccn12` the same measures were 7.95%, 1.21% and -7.82%.
Turning to `CC(=O)c1ccc(NC(=O)Cn2nc3ccc(-c4ccc(C)cc4)nn3c2=O)cc1`, the Inhibition in the test on Klebsiella pneumoniae is listed as 11.92%; in the test on Candida albicans, 4.12%; in the test on Cryptococcus neoformans it was -11.07%.
As for `CCCc1nnc2c(=O)n(CC(=O)Nc3ccc(Br)cc3)c3ccccc3n12`, the Inhibition in the test on Klebsiella pneumoniae is 14.09%; with Candida albicans it was 0.11%; in the test on Cryptococcus neoformans, -25.88%.
The matching figures for `CCCc1nnc2c(=O)n(CC(=O)N3CCCc4ccccc43)c3ccccc3n12`: 7.45%, 0.04% and -21.26%.
For `O=C(Cn1nc2c(SC3CCCCC3)nccn2c1=O)NCc1ccc(F)cc1` the same measures were 9.17%, 0.24% and -16.51%.
The matching figures for `CCCCc1ccc(NC(=O)Cn2nc3c(SC4CCCCC4)nccn3c2=O)cc1`: 1.99%, 20.8% and -5.76%.
For `COc1ccccc1-n1ccn2c(SCc3ccccc3F)nnc2c1=O`, the Inhibition is given as 11.1% in the test with Klebsiella pneumoniae, 2.31% in the test on Candida albicans and -5.25% in the test on Cryptococcus neoformans.
For `Cc1cc(C)c(NC(=O)CSc2nnc3ccc(C(=O)Nc4cccc(F)c4)cn23)c(C)c1` the same measures were 4.12%, 1.89% and -5.55%.
Consider `Cc1ccc(-c2ccc3nn(CC(=O)Nc4ccc(Cl)c(C(F)(F)F)c4)c(=O)n3n2)cc1C`, for which the values for the Inhibition with Klebsiella pneumoniae, with Candida albicans and in the test with Cryptococcus neoformans were 0.66%, 5.4% and -13.03%, respectively.
For `COc1cc(OC)c(NC(=O)Cn2nc3c(N4CCOCC4)nccn3c2=O)cc1Cl` the same measures were 1.91%, 3.65% and -8.41%.
For `CSc1ccc(CNC(=O)Cn2nc3c(N4CC(C)CC(C)C4)nccn3c2=O)cc1` (configuration not stated) the same measures were 6.58%, 0.13% and -5.38%.
As to `N#Cc1cccc(NC(=O)CSc2nnc3c4cc(-c5ccc(F)cc5)nn4ccn23)c1`, the Inhibition in the test on Klebsiella pneumoniae was 16.47%; in the test with Candida albicans it was 16.76%; in the test on Cryptococcus neoformans, -30.63%.
Take `Cc1cccc(N(Cc2cccc(Cl)c2)S(=O)(=O)c2cccn3c(C)nnc23)c1`: the Inhibition is recorded as 4.74% in the test on Klebsiella pneumoniae, 3% with Candida albicans and -4.93% in the test with Cryptococcus neoformans.
Consider `Cc1ccc(-c2cc3c4nn(CC(=O)Nc5ccccc5Cl)c(=O)n4ccn3n2)cc1`, for which the Inhibition in the test on Klebsiella pneumoniae is reported as 2.6%; with Candida albicans, 0.36%; in the test with Cryptococcus neoformans, -23.03%.
The matching figures for `Cc1ccc(NC(=O)Cn2nc3c(Oc4ccccc4Cl)nccn3c2=O)cc1F`: 12.22%, 0.49% and -9.07%.
The matching figures for `Cc1nnc2ccc(S(=O)(=O)N(Cc3ccc(F)cc3)c3cc(F)cc(F)c3)cn12`: 9.19%, 0.51% and -14.68%.
Take `O=c1c2sccc2n2c(=S)[nH]nc2n1CC1CCCO1` (configuration not stated): the Inhibition in the test with Klebsiella pneumoniae is 6.97%; in the test with Candida albicans, -1.18%; in the test on Cryptococcus neoformans, -5.63%.
For `COc1ccc(NC(=O)Cn2nc3cc(C)nc(Nc4ccc(F)c(C)c4)n3c2=O)cc1` the same measures were 10.41%, 4.68% and -7.34%.
For `O=C(Cn1nc2c3cc(-c4ccccc4)nn3ccn2c1=O)N1CCCc2ccccc21` the same measures were 12.97%, -0.58% and -23.31%.
With `Cc1cccc(CN(c2ccc(F)cc2)S(=O)(=O)c2ccc3nnc(C)n3c2)c1`, the Inhibition in the test with Klebsiella pneumoniae was 6.15%; in the test with Candida albicans it was 1.93%; in the test on Cryptococcus neoformans it was -4.65%.
In the case of `CCOC(=O)N1CCN(C(=O)CCc2nnc3c4cc(-c5ccccc5)nn4ccn23)CC1`, the Inhibition is 14.35% in the test on Klebsiella pneumoniae, 1.03% in the test on Candida albicans and -14.62% in the test with Cryptococcus neoformans.
For the compound `CC(C)Cn1c(=O)c2sccc2n2c(=O)n(Cc3ccc(Cl)cc3)nc12`, the Inhibition with Klebsiella pneumoniae is on record as 2.18%; with Candida albicans it was -1.9%; in the test on Cryptococcus neoformans it was -15.45%.
The matching figures for `COc1ccc(OC)c(NC(=O)Cn2nc3ccc(SCc4ccc(Cl)cc4)nn3c2=O)c1`: 2.51%, 9.63% and -22.41%.
Consider `COc1ccc(C(=O)CSc2nnc3c(=O)n(-c4ccc(F)c(F)c4)ccn23)cc1`, for which the Inhibition in the test on Klebsiella pneumoniae is recorded as 16.31%; with Candida albicans, 2.03%; in the test on Cryptococcus neoformans, -11.53%.
For `Cc1ccc(-c2ccc3nn(CC(=O)Nc4ccc(Br)cc4F)c(=O)n3n2)cc1` the same measures were 9.08%, 3.52% and -13.83%.

As usually defined, the Inhibition is the drop in the measured response relative to a control, in per cent.
